ATXN2 expr inh – inhibitors of ATXN2 expression. HEK-293 ATXN2-luciferase reporter, luminescence, 24 h. Potency, µM (doses to about 57 µM), inactives show at the top dose activity change, negative = inhibition, usual class: inhibitors. 0.72% of 360,000 active. AID 1745845; also: % is scaled to controls: 0 for no effect and ±100 for the full control effect; nearly all actives have a fitted effect of over 55% in size
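ATXN2-luciferase reporter cells (luciferase flanked by upstream and downstream ATXN2 gene portions) were treated 24 h at 37 °C with compounds at up to 57 uM. SteadyGlo luminescence gave expression; GF-AFC fluorescence gave viability.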
TGFb SMAD3 inh – inhibitors of TGF-b signaling; Potency, µM (top dose mostly 46.1 µM), for inactives: at the top dose activity, negative = inhibition, usual class: inhibitors; HepG2 CAGA-GFP TGF-b/SMAD3 reporter, GFP fluorescence, 18 h; TGF-beta stimulated, 500 pg/mL final; 1.2% of 410,000 active; also: % is scaled to controls: 0 for no effect and ±100 for the full control effect; nearly all actives have a fitted effect of over 65% in size
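Using HEPG2 CAGA-GFP reporter cells at 1000 cells/well, we pinned test compounds, stimulated with recombinant TGF-beta (500 pg/mL final) and measured total well GFP after 18 h.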
Nrf2 block – blocks Nrf2 signaling. A549 ARE-Fluc reporter, luciferase luminescence, 18-24 h. Potency, µM (top dose mostly 46 µM), for the others: top-dose activity change, negative = inhibition, most hits filed as inhibitors. 2.1% of 360,000 active; also: % is scaled to controls: 0 for no effect and ±100 for the full control effect; nearly all actives have a fitted effect of over 60% in size
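Two sequential reads on A549 ARE_Fluc cells exposed to compound for 18-24 h: a CellTiter-Fluor fluorescence read for viability, then a luciferase luminescence read for Nrf2/ARE activity.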
A549 tox – counter-screen for Nrf2 inhibitors: cytotoxicity in A549 cells | 0.16% of 390,000 active | Potency, µM (titrated, usually from 46 µM), without a hit: top-dose activity change, negative = cytotoxicity, usual class: inhibitors | A549 ARE-Fluc cells, CellTiter-Fluor viability, 18-24 h | AID 504648; also: % is scaled to controls: 0 for no effect and ±100 for the full control effect
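A549 ARE-Fluc cells in 5% FBS OPTI-MEM, 5000 cells/well, rested 2 h then exposed to compounds in concentration-response for 18-24 h at 37 °C. Viability by CellTiter-Fluor fluorescence (Ex 405/Em 525) after 30 min; luciferase luminescence (BugLite, 15 min, RT) read afterwards.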
S2 tox – viability counter-screen for ATXN expression inhibitors; 0.49% of 400,000 active; S2 cells (HEK-293 line with an ATXN2-luciferase reporter) viability, CellTiter-Fluor protease fluorescence, 24 h; Potency, µM (highest dose often 56.7 µM), most hits filed as cytotoxic; AID 651635; also: nearly all actives have a fitted effect of over 40% in size
HepG2 tox – counter-screen for TGF-b inhibitors: cytotoxicity in HepG2 cells | HepG2 CAGA-GFP viability, ATP luminescence, 18 h | Potency, µM (highest dose often 46.1 µM), for the others: at the top dose activity change, negative = cytotoxicity, hits mostly cytotoxic | 0.76% of 410,000 active | AID 588856
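CellTiter-Glo luminescence gave cytotoxicity after 18 hours at 37 degrees C. The cells were HepG2 CAGA-GFP in 1% FBS DMEM, stimulated with 500 pg/mL TGF-beta after compound addition. %Activity was normalised to no-cell wells (complete cell-killing) and DMSO (no toxicity), and curves were fitted and classified.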
* = called active by the depositor; [ ] = dose if it differs, or a comment. Hits are enriched below; roughly 3.8% of the tested compounds scored in any of these assays. Calls follow the shape of the dose curve; as a rule, active = well fitted curve in the direction sought with a large enough effect; inconclusive = small, poorly fitted or top-dose-only effect, or another doubt; inactive = no such curve, though single readings can be large; an effect the other way counts as inactive or inconclusive. Potency is read from the fitted curve at half-maximal effect.

What do the screens show for `Cn1nc(-c2cccnc2)nc2c(=O)n(C)c(=O)nc1-2`?
TGFb SMAD3 inh: 2.24µM*; Nrf2 block: 7.31µM*; A549 tox: 6.51µM*; HepG2 tox: 2.82µM*

How did Cc1cc(C)nc(Nc2nc(C(N)Cc3ccc(C(F)(F)F)cc3)cs2)n1 (centres undefined) do in these assays?
ATXN2 expr inh: -20.6%; TGFb SMAD3 inh: inconclusive; S2 tox: inconclusive; HepG2 tox: 22.4µM*

How did COc1ccccc1/C=C/C(=O)c1c2c(c(C)[nH]c1=O)CCCC2 do in these assays?
ATXN2 expr inh: -37.6%; TGFb SMAD3 inh: -21.9%; Nrf2 block: 16.4µM*; A549 tox: inconclusive; S2 tox: inconclusive; HepG2 tox: 6.1%

Results for Cc1ccc(C)c(NC(=O)c2ccccc2NS(=O)(=O)c2cc([N+](=O)[O-])ccc2C)c1 ?
ATXN2 expr inh: inconclusive; TGFb SMAD3 inh: 2.51µM*; Nrf2 block: inconclusive; A549 tox: inconclusive; S2 tox: inactive; HepG2 tox: -40.8%

Results for Oc1ccccc1Nc1nc(NCc2ccccc2)c2ccccc2n1 ?
ATXN2 expr inh: inconclusive; TGFb SMAD3 inh: 11.2µM*; Nrf2 block: -11.4%; A549 tox: -11.6%; S2 tox: inactive; HepG2 tox: -40.3%

What do the screens show for `O=C(Nc1cccc(C(=O)N2CCCCC2)c1)C1CCCCC1`?
ATXN2 expr inh: 9.3%; TGFb SMAD3 inh: 12.1%; Nrf2 block: 7.5%; A549 tox: 0.9%; S2 tox: inactive; HepG2 tox: 1.4%

What do the screens show for `COc1ccc(C2C(C(N)=O)=C(C)Nc3nc(CCCO)nn32)c(OC)c1` (centres undefined)?
ATXN2 expr inh: 0.0%; TGFb SMAD3 inh: inconclusive; Nrf2 block: -5.7%; A549 tox: -1.8%; S2 tox: inactive; HepG2 tox: -12.8%

What do the screens show for `COc1ccccc1CNc1nc2cc(-c3ccc(OC)c(OC)c3)sc2c(=O)n1C`?
ATXN2 expr inh: 0.0%; TGFb SMAD3 inh: inconclusive; S2 tox: inactive; HepG2 tox: 3.8%

What do the screens show for `CCN(c1ccc(OC)cc1)S(=O)(=O)c1csc(C(=O)N2CCCC2)c1`?
ATXN2 expr inh: 1.5%; TGFb SMAD3 inh: 5.0%; Nrf2 block: 17.0%; A549 tox: 2.7%; S2 tox: inactive; HepG2 tox: 1.2%

Results for FC(F)(F)c1ccccc1NC(=S)N1CCN(Cc2ccc3c(c2)OCO3)CC1 ?
ATXN2 expr inh: -34.3%; TGFb SMAD3 inh: inconclusive; Nrf2 block: 18.4µM*; A549 tox: -2.3%; S2 tox: inactive; HepG2 tox: -31.5%

Results for CC(C)CCc1noc(CN2CCN(c3ccc(Cl)cn3)CC2)n1 ?
TGFb SMAD3 inh: -1.7%; Nrf2 block: 18.7%; A549 tox: 8.8%; S2 tox: inconclusive; HepG2 tox: 0.0%

Results for S=C(NCC1CCCO1)Nc1ccc(Nc2ccccc2)cc1 (centres undefined) ?
ATXN2 expr inh: -16.8%; TGFb SMAD3 inh: -16.8%; Nrf2 block: 14.6µM*; A549 tox: -21.9%; S2 tox: inactive; HepG2 tox: -4.2%

Results for Cc1nn(C(C)C(=O)N2CCN(c3ccc(Cl)cc3)CC2)c(=O)c2cc3occc3n12 (centres undefined) ?
ATXN2 expr inh: inconclusive; TGFb SMAD3 inh: inconclusive; Nrf2 block: 20.6µM*; A549 tox: -13.5%; S2 tox: inconclusive; HepG2 tox: -31.0%

How did Cc1cccc(NC(=O)CSc2nnc(-c3ccncc3)n2CC2CCCO2)c1 (centres undefined) do in these assays?
ATXN2 expr inh: -20.1%; TGFb SMAD3 inh: -8.4%; Nrf2 block: -19.9%; A549 tox: 0.9%; S2 tox: inactive; HepG2 tox: -22.0%
